# Measurements reported in PubChem BioAssay (NCATS).
# Results filed as inconclusive are left out. Where a call stands in place of a potency, no number is given. Active and inactive are the calls of the source. Unless noted, calls come from the whole dose curve; as a rule, active = well fitted curve in the direction sought with a large enough effect; inconclusive = small, poorly fitted or top-dose-only effect, or another doubt; inactive = no such curve, though single readings can be large; an effect the other way counts as inactive or inconclusive.
# What was measured:
# [1] = HPAF-II 24hr Apoptosis Induction qHTS against the NCATS CANVASS Library (AID 1347356)
# Outline: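 Apoptosis induction in HPAF-II pancreatic cancer cells is measured as caspase-3/7 luminescence after a 24-hour exposure to compounds.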
# [2] = HEK293 18hr Apoptosis Induction qHTS against the NCATS CANVASS Library (AID 1347357)
# Outline: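 Caspase-Glo 3/7 luminescence (15 min, room temperature) measured apoptosis after an 18-hour, 37 degrees C exposure of HEK293 cells (500 cells/well) to compounds in 11 points.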
# [3] = HPAF-II 12hr Apoptosis Induction qHTS against the NCATS CANVASS Library (AID 1347358)
# Outline: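 Apoptosis in HPAF-II pancreatic cancer cells is scored as caspase 3/7 luminescence following a 12-hour exposure to an 11-point compound series.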
# [4] = HEK293 24hr Apoptosis Induction qHTS against the NCATS CANVASS Library (AID 1347359)
# Outline: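 HEK293 cells, 500 per well, exposed to an 11-point compound series for 24 hours at 37 degrees C. Caspase 3/7 activity read by Caspase-Glo luminescence (DEVD substrate) after 15 min at room temperature.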
# [5] = HPAF-II 18hr Apoptosis Induction qHTS against the NCATS CANVASS Library (AID 1347360)
# Outline: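 Caspase-3/7 activation was measured with luminescent Caspase-Glo 3/7 reagent (15 min, RT) in HPAF-II cancer cells (500 cells/well). Before detection, cells had been treated for 18 h at 37 C with compounds (11 points).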
# [6] = HEK293 12hr Apoptosis Induction qHTS against the NCATS CANVASS Library (AID 1347361)
# Outline: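 HEK293 cells (500/well, DMEM + 10% FBS) were exposed to natural products across an 11-point series for 12 hours at 37 degrees C. Caspase-3/7 activity was then measured with DEVD luciferase luminescence after 15 min at room temperature.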
# [7] = qHTS for ATAD5 Agonist screened against the NCATS CANVASS Library (AID 1347367);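 note: luciferase reporter driven by ATAD5 which rises upon DNA damage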
# Outline: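 Genotoxicity via ATAD5-luciferase luminescence after 16 h compound exposure (11-point series) at 37C in HEK293T-ATAD5 cells. CellTiter-Fluor viability read precedes the luminescence read; MMS serves as positive control.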
# [8] = J3T Cancer Cell Toxicity qHTS against the NCATS CANVASS Library (AID 1347371);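 note: J3T is a canine glioma cancer cell line seeded at 500 cells per well; series mostly up to about 46 µM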
# Outline: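 Viability of the J3T glioma line from dog is scored by ATP luminescence after a 72 hr incubation with natural products.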
# [9] = qHTS for Hypoxia signaling pathway (HIF-1) agonists against the NCATS CANVASS Library (AID 1347375)
# Outline: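 Inducers of HIF-1 signaling were detected in ME-180 cells bearing an HRE-driven beta-lactamase reporter after 17 h compound exposure. Activity came from CCF4-AM FRET emission ratio (460/530 nm) in qHTS format.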
# [10] = DH5-alpha competent E. coli microbial cell viability qHTS against the NCATS CANVASS Library (AID 1347377); conditions: outcome: dose series up to 46.1 µM unless noted
# Outline: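 Cell viability of competent DH5-alpha E. coli is scored from ATP content by luminescence. Cells sit overnight at 37C with compound across an 11-point concentration series.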
# [11] = Inflammasome Signaling qHTS Counterscreen: IL-1-beta AlphaLISA counterscreen against the NCATS CANVASS Library (AID 1347381);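 note: cell-free check with purified IL-1β in medium and no THP-1 cells; series mostly up to about 57 µM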
# Outline: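 To flag interference with the AlphaLISA read-out, a known amount of purified IL-1-beta (4 pg) replaced cell supernatant. Detection used anti-IL-1-beta acceptor beads, biotinylated antibody and streptavidin donor beads at room temperature.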
# [12] = Cytotoxicity qHTS for assessment of Hepg2 cells membrane integrity screened against the NCATS CANVASS Library (AID 1347387)
# Outline: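 Fluorescence proportional to lysed-cell number, from LDH leaking out of HepG2 cells exposed 5 hr at 37C to 0.59 nM - 46 uM compound (11-point qHTS), is measured after 10 min with CytoTox-ONE.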
# [13] = qHTS for activators of dead-cell proteases activity screened against the NCATS CANVASS Library (AID 1347392);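 note: luminescence from protease leaking out of membrane-damaged cells cleaving impermeant substrate; rising signal means more cytotoxicity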
# Outline: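 HepG2 cells, 2000/well, attached 18 h at 37C, then exposed to compounds (11-point qHTS) for 5 h. Dead-cell protease release read as luminescence from cell-impermeant AAF-aminoluciferin substrate after 15 min at room temperature.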
# [14] = Redox Reaction Profiling qHTS: Assay Interference Panel against the NCATS CANVASS Library (AID 1347401); note: potency is the fitted concentration of half-maximal effect
# Outline: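 Compounds in 11-point series incubated with 5 uM resazurin and 200 uM DTT in 50 mM HEPES pH 7.3, 50 mM NaCl. Resorufin fluorescence (Ex 525/Em 598) read before and after 15 min in the dark.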
# [15] = molecular target: Luciferin 4-monooxygenase (Photinus pyralis) (UniProt P08659); experiment: Firefly luciferase counterscreen qHTS: Assay Interference Panel against the NCATS CANVASS Library (AID 1347363); note: potency is the fitted concentration of half-maximal effect
# Luciferin 4-monooxygenase (Photinus pyralis), sequence (P08659 whole entry, looked up): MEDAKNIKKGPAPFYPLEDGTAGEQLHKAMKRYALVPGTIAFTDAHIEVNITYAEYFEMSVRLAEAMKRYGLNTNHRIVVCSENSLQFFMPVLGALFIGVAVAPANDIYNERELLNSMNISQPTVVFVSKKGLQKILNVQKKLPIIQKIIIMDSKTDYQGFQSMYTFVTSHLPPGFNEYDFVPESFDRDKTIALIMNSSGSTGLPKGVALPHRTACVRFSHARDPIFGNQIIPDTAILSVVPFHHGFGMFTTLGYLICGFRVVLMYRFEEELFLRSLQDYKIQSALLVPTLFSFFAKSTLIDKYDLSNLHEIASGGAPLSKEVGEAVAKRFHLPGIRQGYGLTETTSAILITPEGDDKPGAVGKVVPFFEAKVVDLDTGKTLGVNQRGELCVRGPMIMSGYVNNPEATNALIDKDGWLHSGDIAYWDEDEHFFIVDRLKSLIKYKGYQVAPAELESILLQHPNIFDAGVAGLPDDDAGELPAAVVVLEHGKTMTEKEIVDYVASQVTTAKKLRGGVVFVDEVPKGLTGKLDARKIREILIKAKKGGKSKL
# Outline: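 Purified P. pyralis luciferase (0.04 ug/mL, 4x reagent) added to Tris-acetate buffer with 0.013 mM D-luciferin, 0.013 mM ATP and 13.3 mM Mg-acetate; compounds preincubated 15 min, then luminescence read after 5 min, RT.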
# [16] = qHTS drug screen for cell cycle checkpoint inhibitors in PARPi-resistant BRCA-mutant ovarian cancer cell lines. (AID 1963452; calls by dose curve; note: potency is the fitted concentration of half-maximal effect); conditions: PEO1/OlaR viability, CellTiter-Glo luminescence, 96 h; for Z-AUC: stronger effect = lower value
# Outline: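 PEO1, PEO4 and PEO1/OlaR ovarian cancer cells, 600 per well, exposed 96 h at 37C to a dilution series. Viability read by CellTiter-Glo luminescence, normalized to DMSO and empty wells; activity summarized as Z-AUC.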
# [17] = measured here: PEO1 parental Z-AUC
smiles,measurement,setting,value
COC1=C(C2=C(OC)C(=O)c3cc4c(c(O)c3C2=O)C(=O)O[C@H](C)C4)C(=O)c2c(cc3c(c2O)C(=O)O[C@H](C)C3)C1=O,outcome,[1],inactive
same,outcome,[2],inactive
same,outcome,[3],inactive
same,outcome,[4],inactive
same,outcome,[5],inactive
same,outcome,[6],inactive
same,Potency,[7],inactive
same,Potency,[8],inactive
same,outcome,[9],inactive
same,outcome,[10],inactive [at 15.4 µM]
same,outcome,[11],inactive
same,outcome,[12],inactive
same,outcome,[13],inactive
same,Potency,[14],1140 nM (active)
C=CC(C)(C)[C@@]12C[C@H]3C(=O)N/C(=C\c4cnc[nH]4)C(=O)N3[C@@H]1Nc1ccccc12,outcome,[1],inactive
same,outcome,[2],inactive
same,outcome,[3],inactive
same,outcome,[4],inactive
same,outcome,[5],inactive
same,outcome,[6],inactive
same,Potency,[15],inactive
same,Potency,[7],inactive
same,Potency,[8],inactive
same,outcome,[9],inactive
same,outcome,[10],inactive
same,outcome,[11],inactive
same,outcome,[12],inactive
same,outcome,[13],inactive
same,Potency,[14],inactive
c1ccc2nc3c(cc2c1)[nH]c1ccccc13,outcome,[1],inactive
same,outcome,[2],inactive
same,outcome,[3],inactive
same,outcome,[4],inactive
same,outcome,[5],inactive
same,outcome,[6],inactive
same,Potency,[15],1720 nM (active)
same,Potency,[7],inactive
same,Potency,[8],inactive
same,outcome,[9],inactive
same,outcome,[10],inactive
same,outcome,[11],inactive
same,outcome,[12],inactive
same,outcome,[13],inactive
same,Potency,[14],inactive
CCC(=O)N[C@@H](C[C@H](C)C(Cl)(Cl)Cl)C(=O)N1C(=O)C=C(OC)[C@@H]1C[C@H](C)C(Cl)Cl,outcome,[1],inactive
same,outcome,[2],inactive
same,outcome,[3],inactive
same,outcome,[4],inactive
same,outcome,[5],inactive
same,outcome,[6],inactive
same,Potency,[15],inactive
same,Potency,[7],inactive
same,Potency,[8],inactive
same,outcome,[9],inactive
same,outcome,[11],inactive
same,outcome,[12],inactive
same,outcome,[13],inactive
same,Potency,[14],inactive
COC(=O)[C@@]12OC[C@]34[C@H]([C@@H](O)[C@@H]1O)[C@@]1(C)CC(=O)C(O)=C(C)[C@@H]1C[C@H]3OC(=O)[C@H](OC(=O)/C=C(\C)C(C)C)[C@@H]24,Potency,[16],174 nM (active)
same,Z-AUC,[16]; [17],-2.46
same,Z-AUC,[16]; measured here: PEO4 Z-AUC,-2.64
O=C(CBr)N1CC([N+](=O)[O-])([N+](=O)[O-])C1,Z-AUC,[16],1.13 (inactive)
same,Z-AUC,[16]; [17],0.0375
same,Z-AUC,[16]; measured here: PEO4 Z-AUC,1
COc1cc2cc(c1Cl)N(C)C(=O)C[C@H](OC(=O)C(C)C)[C@]1(C)O[C@@H]1[C@H](C)[C@@H]1C[C@@](O)(NC(=O)O1)[C@H](OC)/C=C/C=C(\C)C2,Potency,[16],549 nM (active)
same,Z-AUC,[16]; [17],-2.8
same,Z-AUC,[16]; measured here: PEO4 Z-AUC,-2.84
C[C@]12COC(=O)C[C@@H]1CC[C@@H]1[C@@H]2CC[C@@]2(C)[C@H]1CC[C@]2(C)O,Z-AUC,[16],0.596 (inactive)
same,Z-AUC,[16]; [17],0.611
same,Z-AUC,[16]; measured here: PEO4 Z-AUC,0.327
CO/C1=C/C(C)=C\[C@@H](C)[C@@H](O)[C@@H](C)C/C(C)=C\C=C/[C@H](OC)[C@@H]([C@@H](C)[C@@H](O)[C@H](C)[C@@]2(O)C[C@@H](O)[C@H](C)[C@@H](C(C)C)O2)OC1=O,Z-AUC,[16],-2.07 (inactive)
same,Z-AUC,[16]; [17],-2.1
same,Z-AUC,[16]; measured here: PEO4 Z-AUC,-2.32
C=C(C)[C@@H]1CCC(C)=C[C@H]1c1c(O)cc(CCCCC)cc1O,Z-AUC,[16],-0.487 (inactive)
same,Z-AUC,[16]; [17],0.125
same,Z-AUC,[16]; measured here: PEO4 Z-AUC,0.904
